# Data as given in PubChem BioAssay AID2253 (Southern Research Specialized Biocontainment Screening …, 2010).
# In all, about 2,200 compounds went through this assay and about 1,300 (59%) were called active. How the calls were made is not given here. The set was probably picked from earlier hits. The list is a sample of the results. Entries with a potency or affinity are not part of this list.
# Test: THP-1 cell cytotoxicity, dose response, cytotoxicity control for Salmonella PhoP regulon inhibitors, S. typhimurium screen hits (AID 2253)
# Conditions: THP-1 viability, CellTiter-Glo luminescence, 72 h; series mostly up to 50 µM
row,SMILES,outcome
1,CCN(CC)c1nc2n(c(=O)n1)CCO2,inactive
2,COC(=O)Cc1c(O)ccn(Cc2ccc(F)cc2)c1=O,inactive
3,CC1CCN(C(c2cc3cc4c(cc3[nH]c2=O)OCO4)c2nnnn2CC2CCCO2)CC1 (centres undefined),inactive
4,CCOC(=O)C1CCCN(C(=O)Cc2ccc(Cl)cc2)C1 (centres undefined),inactive
5,COCC(=O)N=Nc1c(O)[nH]c2ccccc12,inactive
6,Cc1ccc(N(CC(=O)N/N=C/c2ccco2)S(=O)(=O)c2ccccc2)cc1,inactive
7,C=CCn1c(C)cc(C(=O)CSc2nc(N)cc(N)n2)c1C,inactive
8,COc1c(/C=N/Nc2nc(N3CCCCC3)nc(N3CCCCC3)n2)cccc1[N+](=O)[O-],inactive
9,O=C(O)CC(NC(=S)NCc1ccccc1)C(=O)O (centres undefined),inactive
10,CCCCN(C(=O)NC(=O)Nc1nc2ccc(OC)cc2s1)S(C)(=O)=O,inactive
11,CCOc1ccc(Nc2nc(NCCN3CCOCC3)nc(OC)n2)cc1,inactive
12,CCOc1ccc(NC(=O)CCC(=O)n2nc(C)cc2C)cc1,inactive
13,CNc1nc(Sc2ccccc2)cc(C(F)(F)F)n1,inactive
14,Cc1ccc(/C(O)=C2\C(=O)C(=O)N(CC(C)O)C2c2cccc(F)c2)cc1 (centres undefined),inactive
15,CCOC(=O)CCCc1c[nH]c2ccccc12,inactive
16,NC(=O)CCc1c[nH]c2ccccc12,inactive
17,CC1COc2c(N3CCN(C)CC3)c(F)cc3c(=O)c(C(=O)O)cn1c23 (centres undefined),inactive
18,Cn1ncc(N=Cc2ccccc2O)c1C(=O)Nc1ccccc1,inactive
19,CCOC(=O)c1c(/N=C/c2ccc(O)cc2O)sc2c1CCC2,inactive
20,CCCc1ccc(C(=O)CCC(=O)O)cc1,inactive
21,CCOC(=O)c1ccccc1C(=O)N1CCOCCOCCOCC1,inactive
22,COc1ccccc1N1CCN(C(=O)CSc2nc3ccccc3o2)CC1,inactive
23,COc1ccc(C2C(C#N)=C(N)OC3=C2C(=O)CCC3)cc1Cn1cc([N+](=O)[O-])cn1 (centres undefined),inactive
24,Cc1ccc2nc(SCC(=O)c3c(C)[nH]c4ccccc34)[nH]c2c1,inactive
25,CCOC(=O)c1[nH]c2ccccc2c1NC(=O)C(C)(C)C,inactive

row,SMILES,outcome
1,CNC(=O)CSc1nnc(-c2cccnc2)n1CCc1ccccc1,inactive
2,CCCCC1CCC(C(=O)Nc2ccccc2)CC1 (centres undefined),inactive
3,Cc1cccc(NC(=O)c2ccc(Cn3cc(C(F)(F)F)ccc3=O)cc2)c1,inactive
4,Cn1cnnc1SCC(=O)Nc1cccc(C(=O)O)c1,inactive
5,S=C(c1ccc2c(c1)OCO2)N1CCCC1,inactive
6,c1ccc(-c2ncnc3nc4n(c23)CCC4)cc1,inactive
7,Cc1c(Cl)cccc1NC(=O)CSc1ncnc2c1cnn2CCc1ccccc1,inactive
8,COC(=O)C1C(O)C(C)C(O)C(C)(O)/C=C\C=C(/C)C(=O)Nc2c(C)c(OC(C)=O)c3c(c2O)C(=O)C(C)=C2OCOC(=C23)/C(C)=C/C(C)(O)C(O)C(C)C1O (centres undefined),inactive
9,CCSc1nnc(NC(=O)Cc2cccc(OC)c2)s1,inactive
10,CNc1nnc(-c2cccc(N(C)C)c2)s1,inactive
11,O=C(COc1ncnc2sccc12)N1CCN(S(=O)(=O)c2ccc(Cl)cc2)CC1,inactive
12,C=CCOc1ccccc1CNCCCN1CCOCC1,inactive
13,COc1cccc(OCC(O)CN2CCN(c3ccccn3)CC2)c1 (centres undefined),inactive
14,Cc1ccc(NC(=S)NCCc2ccccc2)c(C)c1,inactive
15,COc1ccc(OC)c(NC(=S)NCCCN2CCOCC2)c1,inactive
16,c1ccc(Cn2nnc3c(NCc4ccc5c(c4)OCO5)nc(C4CC4)nc32)cc1,inactive
17,O=C(O)c1cc(NCc2ccc3c(c2)OCO3)ccc1N1CCOCC1,inactive
18,CCOc1ccc(N/C=C/C(=O)c2ccc(OC)cc2)c([N+](=O)[O-])c1,inactive
19,COc1ccc(NC(=O)CN2CCCCC2)c([N+](=O)[O-])c1,inactive
20,CCCc1nnc(NC(=O)c2cn(CC)c3cc(N4CCN(C)CC4)c(F)cc3c2=O)s1,inactive
21,Cc1nc(SCC(=O)NC(C)c2ccccc2)c2oc3ccccc3c2n1 (centres undefined),inactive
22,CCCn1c(SCC(=O)NCCc2ccccc2)nnc1-c1cccnc1,inactive
23,Cn1ccnc1C(O)c1ccc(OCc2ccccc2)cc1 (centres undefined),inactive
24,CCOC(=O)c1c(N)ssc1=S,inactive
25,O=S1(=O)CC(O)C(Nc2ccccc2Cl)C1 (centres undefined),inactive

row,SMILES,outcome
1,NC(=O)c1c(N)sc2c1CCCCC2,inactive
2,O=C(Nc1cnn(Cc2ccc(F)cc2)c1)c1cnccn1,inactive
3,O=C(Nc1cnc2ccccc2c1)N1CCOCC1,inactive
4,CC(C)(C)n1ncc2c(=O)n(CC(=O)Nc3ccc4c(c3)OCO4)cnc21,inactive
5,CC(C)n1cc(C(=O)N2CCCC(N3CCN(c4ccc(F)cc4)CC3)C2)cn1 (centres undefined),inactive
6,O=[N+]([O-])c1ccc(N2CCN(CCOc3nonc3-c3ccccc3)CC2)c(Cl)c1,inactive
7,Cc1ccc(-n2nnnc2SCC(=O)Nc2ncc(Cc3ccccc3Cl)s2)cc1,inactive
8,Cc1ccc(NS(=O)(=O)c2ccc(N3C(=O)CCC3=O)cc2)cc1,inactive
9,CCC(CC)C(=O)N1c2ccc(F)cc2CCC1C (centres undefined),inactive
10,CCOC(=O)N1CCN(C(=O)c2cn(CC)c3cc(N4CCN(C)CC4)c(F)cc3c2=O)CC1,inactive
11,Nc1[nH]c(=O)ncc1F,inactive
12,O=C(NCCc1cn2ccccc2n1)c1ccccc1F,inactive
13,Cc1nnc(NC(=O)CSc2ncnc3scc(-c4ccccc4)c23)s1,inactive
14,CC(C)CCn1c(SCC(=O)N2CC(=O)Nc3ccccc32)nc2scc(-c3cccs3)c2c1=O,inactive
15,COC(=O)c1ccc(NC(=S)Nc2ccc3ccccc3c2)cc1,inactive
16,COC(=O)c1ccccc1Oc1cnc2ccccc2n1,inactive
17,COc1ccc(/C=N/NC(=O)CC(=O)NCc2cccnc2)cc1,inactive
18,CC(=O)N1CCN(c2cc3c(cc2F)c(=O)c(C(=O)O)cn3C2CC2)CC1,inactive
19,Cn1c(CO)cnc1SCc1ccc([N+](=O)[O-])cc1,inactive
20,CC(=O)c1sc(NC(=O)COc2ccc([N+](=O)[O-])cc2)nc1C,inactive
21,CCOC(=O)CC(=O)CSc1nc2c(c(C)c1C#N)CCC2,inactive
22,Cc1cc2c(c(=O)n1C)C(Cc1ccccc1)C(C#N)=C(N)O2 (centres undefined),inactive
23,O=C1Nc2ccccc2C(O)(C(=O)N2CCCCC2)N1c1ccccc1 (centres undefined),inactive
24,O=C1CC(c2ccccc2)n2ncnc2N1 (centres undefined),inactive
